Hits are enriched below; roughly 2.4% of the tested compounds scored in any of these assays.
CHO-K1 Ca ag: nonselective activator or artifact in parental CHO-K1 cells. Fluo-8 calcium fluorescence; scaled to maximal ATP response, vehicle zero. activation, % at 3 µM. 0.48% of 360,000 active. AID 602248; in the data active = activation above about 15%;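 also: untransfected CHO-K1 host cells lacking M1 receptor as counterscreen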
M1 PAM parental: counter-screen for M1 PAMs: effect in parental CHO-K1 cells; activation, % at 3 µM; ATP EC20, Fluo-8 calcium fluorescence; 0% at ATP EC20, 100% at ATP max; 0.02% of 360,000 active;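 active = activation above the run cutoff, the mean activation of all test compounds plus 3 SD, cut at about 40% in these data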;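 also: peak over basal fluorescence ratio in a 140 s read after ATP addition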
M1 PAM: human CHRM1 positive allosteric modulation | CHO-K1 hM1, Fluo-8 calcium fluorescence, ACh EC20; 0% = ACh EC20, 100% = maximal ACh | activation, % at 3 µM | 0.088% of 360,000 active | AID 588819; in the data active = activation above about 19%, passing the limit was not always enough
Target sequence (P11229 whole entry, looked up): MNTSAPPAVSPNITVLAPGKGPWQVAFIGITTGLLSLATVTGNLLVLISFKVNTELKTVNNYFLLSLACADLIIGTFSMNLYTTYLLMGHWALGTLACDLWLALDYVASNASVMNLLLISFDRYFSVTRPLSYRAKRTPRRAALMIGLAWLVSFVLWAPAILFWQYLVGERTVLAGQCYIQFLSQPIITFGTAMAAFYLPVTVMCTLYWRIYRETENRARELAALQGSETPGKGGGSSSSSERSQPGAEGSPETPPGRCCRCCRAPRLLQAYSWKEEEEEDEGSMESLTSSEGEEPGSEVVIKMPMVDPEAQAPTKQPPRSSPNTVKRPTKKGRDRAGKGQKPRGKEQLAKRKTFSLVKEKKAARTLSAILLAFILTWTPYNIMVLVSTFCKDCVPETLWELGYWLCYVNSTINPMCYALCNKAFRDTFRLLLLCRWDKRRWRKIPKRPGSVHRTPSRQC
M1 ag: agonists of human M1 muscarinic receptor; CHO-K1 hM1, Fluo-8 calcium fluorescence, agonist mode; 0% DMSO, 100% acetylcholine EC100; 0.33% of 360,000 active; P11229; activation, % at 3 µM;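 active = activation above the run's mean compound activation plus 3 SD, cut at about 16% in these data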;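 also: peak over basal fluorescence ratio within a 140 s kinetic read after compound addition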
CHRM1 antagonist: blocks human M1 muscarinic receptor. CHO-K1 hM1, Fluo-8 calcium fluorescence, ACh EC80 antagonist. inhibition, % at 3 µM. 1.3% of 360,000 active. P11229;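 active = percent inhibition above its own plate's cutoff, namely the mean of that plate's compound wells plus 3 SD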;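 also: peak over basal fluorescence ratio during 140 s after agonist addition; 0% = ACh EC80 plus DMSO and 100% = DMSO alone without agonist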
CHO-K1 Ca antag: M1 antagonist counterscreen hit in parental CHO-K1 cells. inhibition, % at 3 µM. 0.6% of 360,000 active. ATP-induced calcium, Fluo-8 fluorescence;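 active = inhibition above a per-plate cutoff, the plate's mean sample inhibition plus 3 SD, cut at about 24% in these data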;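 also: 0% = DMSO plus EC80 ATP and 100% = DMSO alone without ATP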
* hit, by the source's call.

SMILES	CHO-K1 Ca ag	M1 PAM parental	M1 PAM	M1 ag	CHRM1 antagonist	CHO-K1 Ca antag
COC(=O)Cn1cc(/C=C2\C(=O)NC(=O)N(c3ccc(OC)cc3)C2=O)c2ccccc21	3.3	9.8	-2.5	-3.3	8.8	-5.2
Clc1ccccc1CN1CCN(c2ccccc2)CC1	0.0	24.4	7.2	-5.0	-7.9	-15.6
CCCn1cc(CN2CCCC(C(=O)c3cccc(OC)c3)C2)c(C)n1 (configuration not stated)	0.4	-1.0	-29.8	-11.7	23.7	3.8
CC(C)[N+](C)(CCC(C(N)=O)(c1ccccc1)c1ccccc1)C(C)C	0.6	8.1	-26.2	-7.5	98.9*	7.2
CCn1cc(CN2CCCC(C(=O)c3cccc(OC)c3)C2)c(C)n1 (configuration not stated)	0.8	-10.4	-33.6	-13.0	50.3*	2.3
CCCC[n+]1cc(/N=C(\[O-])OC)on1	0.2	13.0	-3.2	-0.9	3.4	-4.5
C[C@]12CCC(=O)C=C1CC[C@@H]1C2CC[C@]2(C)C(=O)CCC12 (some centres not stated)	1.3	2.0	-0.4	-6.3	3.5	-0.2
Cc1[nH]c2ccc(OC(F)(F)F)cc2c1CCNCc1cccc([N+](=O)[O-])c1	35.2*	-24.2	-0.6	3.7	9.2	20.9
O=C(NC(=S)N1C[C@H]2C[C@H](C1)c1cccc(=O)n1C2)c1ccc(Cl)cc1Cl	0.0	2.0	7.0	0.4	3.3	1.4
Cc1nn(Cc2c(Cl)cccc2Cl)c(Cl)c1C(=O)O	-0.8	8.6	4.1	-3.8	-12.7	-10.6
O=C(c1cccc2ccccc12)C1CCCN(C2CCC2)C1 (configuration not stated)	-0.4	16.4	-13.9	16.5*	26.4*	-2.4
C[C@]12CC[C@H](O)C[C@@H]1CC[C@@H]1[C@@H]2CC[C@]2(C)[C@@H](C(=O)O)C[C@@H]12	2.9	25.4	6.5	-2.2	-4.5	-9.9
COc1ccc(-n2c(O)c(/C(C)=N/N3CCCCCC3)c(=O)[nH]c2=O)cc1	-0.2	0.1	33.8*	-1.5	-11.9	-5.1
CCCCCCC(Cl)(Cn1ccnc1)c1ccccc1 (configuration not stated)	0.6	22.3	-24.3	-5.7	33.0*	-3.9
COc1cccc(C(=O)C2CCCN(Cc3cnn(C(C)C)c3)C2)c1 (configuration not stated)	1.2	19.9	-11.7	-10.2	7.9	-8.1
COc1ccc(-n2c(O)c(/C(C)=N/Nc3ccccc3)c(=O)[nH]c2=O)cc1	1.2	18.6	3.8	-3.5	-1.9	-10.4
Cc1[nH]c2ccc(OC(F)(F)F)cc2c1CCNCc1ccc(Cl)cc1	2.5	17.7	9.9	-2.4	1.9	13.0
CCC12CN3CCN(CC(C3)C1O)C2 (configuration not stated)	0.5	13.4	4.0	-2.8	-6.2	-3.7
O=C1NC(=O)C(=Cc2cc([N+](=O)[O-])ccc2N2CCCCC2)C(=O)N1	-0.1	16.5	-1.3	-8.8	-7.2	-3.0
COc1ccc(-n2c(O)c(/C=C/C=Nc3ccccc3)c(=O)[nH]c2=O)cc1	23.4*	-17.5	-10.7	22.5*	16.8	17.3
CCCn1ncc(CN2CCCC(C(=O)c3cccc(OC)c3)C2)c1C (configuration not stated)	0.5	15.9	-33.7	-13.6	93.9*	-4.6
O=C(c1cccc2ccccc12)C1CCCN(Cc2ccon2)C1 (configuration not stated)	1.3	8.4	3.2	-2.8	-6.5	-11.1
CCOc1cccc(CNCCc2c(C)[nH]c3ccc(OC(F)(F)F)cc23)c1O	37.2*	-24.7	-10.6	9.9	36.8*	53.0*
COc1ccc(N2C(=O)NC(=O)/C(=C\c3cn(C)c4ccccc34)C2=O)cc1	31.7*	37.1	-0.3	-1.8	0.9	42.0*
CCn1c(C)c(C(=O)NCCc2ccccc2)c2cc(OC)ccc21	1.3	-3.9	4.9	-5.6	-4.1	-4.0
CC(C)Oc1ccc(C2(C#N)CC[N+](C)(C)CC2)cc1	-0.1	0.9	0.8	-9.1	7.0	6.7
O=c1[nH]c(=O)n(C2CCCCC2)c(O)c1/C=C/C=Nc1ccccc1	17.6*	3.4	-2.4	17.7*	1.3	-4.3
